Results filed as inconclusive are left out. Entries that show only a call come without a potency. Activity calls are given as the source filed them. Calls come from the whole dose curve; as a rule, active = well fitted inhibition curve with a large enough effect; inconclusive = small, poorly fitted or top-dose-only effect; inactive = no such curve, though single readings can be large or run the other way.
Assay: NS1 protein of Zika virus - qHTS assay to identify small molecule inhibitors in human HEK 293 cells (AID 1347053); note: nearly all actives have a fitted effect of over 55% in size
Settings: HEK293 ZIKV MR766 infection, NS1 TR-FRET, 24 h; series mostly up to 46.1 µM
Excerpt: National Center for Advancing Translational Sciences [NCATS]
Johns Hopkins University School of Medicine
The non-structural 1 (NS1) protein of zika virus is known to associate with the viral replication complex. This cell-based TR-FRET ZIKV NS-1 assay measures the increased NS-1 protein in human HEK 293 cells after a 24-hour Zika virus infection by a TR-FRET assay readout. A decrease in the Time-resolved fluorescence energy transfer (TR-FRET) signal in this assay by small molecule treatment indicates an inhibitory effect of the small molecule on the expression of Zika virus NS1 correlating with Zika virus replication.
HEK 293 cells were cultured in EMEM (ATCC, Cat. # 30-2003) medium with 10% fetal bovine serum (GE healthcare Life Sciences, Cat. # SH30071.03), and 1% Pen/Strep (Gibco, Cat. # 15140-122). Cells were seeded in the assay plate and incubated at 37 C with 5% CO2 for 20 hours. Compounds were added to cells and incubated for one hour before addition of ZIKV MR766 strain solution to cells (MOI = 0.5). After an incubation at 37 C for 24 hours, the reagent mixture of TR-FRET ZIKV NS1 assay using two anti-ZIKV NS1 antibodies was added to assay plates. The TR-FRET signals in assay plates were measured using an Envision plate reader (PerkinElmer). Data were normalized by using the cell-containing wells without ZIKV as a negative control (0% NS-1) and wells containing ZIKV infected cells as a positive control (100% NS-1 level).

Row | Compound | Potency
1 | CCCCC1=NC2(CCCC2)C(=O)N1Cc1ccc(-c2ccccc2-c2nn[nH]n2)cc1 | inactive
2 | C[C@H]1C[C@H]2[C@@H]3CCC4=CC(=O)C=C[C@]4(C)[C@@]3(Cl)[C@@H](O)C[C@]2(C)[C@@]1(O)C(=O)CO | inactive
3 | C[C@]12CCC(=O)C=C1CC[C@H]1[C@@H]3CC[C@](O)(C(=O)CO)[C@@]3(C)C[C@H](O)[C@@]12F | inactive
4 | CC(Cc1ccccc1)(NC(=O)CN)c1ccccc1 (stereo not given) | inactive
5 | CC[N+](CC)(CCNC(=O)C(=O)NCC[N+](CC)(CC)Cc1ccccc1Cl)Cc1ccccc1Cl | inactive
6 | Cc1ncc(CSSCc2cnc(C)c(O)c2CO)c(CO)c1O | inactive
7 | CCCCS(=O)(=O)N[C@@H](Cc1ccc(OCCCCC2CCNCC2)cc1)C(=O)O | inactive
8 | Cc1c(C)n(CCN(C)C)c2ccc(C(=O)OCCN(C)C)cc12 | inactive
9 | CC1=C(C(=O)O)N2C(=O)[C@@H](NC(=O)[C@H](N)c3ccc(O)cc3)[C@H]2SC1 | inactive
10 | NCCC(O)(P(=O)(O)O)P(=O)(O)O | inactive
11 | C/C=C(/C(=C/C)c1ccc(O)cc1)c1ccc(O)cc1 | inactive
12 | Oc1ccc(Cl)cc1Sc1cc(Cl)ccc1O | inactive
13 | CCCC(=O)O[C@]1(C(=O)CO)CC[C@H]2[C@@H]3CCC4=CC(=O)CC[C@]4(C)[C@H]3[C@@H](O)C[C@@]21C | inactive
14 | CC(C)COC(=O)c1ccc(N)cc1 | inactive
15 | O=C1OC2(c3ccc(O)cc3Oc3cc(O)ccc32)c2ccccc21 | inactive
16 | CCOC(=O)OC(C)OC1=C(C(=O)Nc2ccccn2)N(C)S(=O)(=O)c2ccccc21 (stereo not given) | inactive
17 | O=C1[C@H]2CCCC[C@H]2C(=O)N1CCCCN1CCN(c2nsc3ccccc23)CC1 | inactive
18 | CC/C(=C(/CC)c1ccc(O)cc1)c1ccc(O)cc1 | inactive
19 | Cc1c(C(C)C)c(=O)n(-c2ccccc2)n1C | inactive
20 | Cc1c(F)c(N2CCNC(C)C2)cc2c1c(=O)c(C(=O)O)cn2C1CC1 (stereo not given) | inactive

Row | Compound | Potency
21 | CC(C)(C)CC(C)(C)c1ccc(O)c(Cc2ccc(Cl)cc2Cl)c1 | inactive
22 | COC(=O)CCc1ccc(OCC(O)CNC(C)C)cc1 (stereo not given) | inactive
23 | COc1cccc2c1C(=O)c1c(O)c3c(c(O)c1C2=O)C[C@@](O)(C(C)=O)C[C@@H]3O[C@H]1C[C@H](N)[C@H](O)[C@H](C)O1 | inactive
24 | CCCCCCc1ccc(O)cc1O | inactive
25 | Nc1cc(Cl)c(NC2=NCCN2)c(Cl)c1 | inactive
26 | CCOC(=O)c1cccc(N)c1 | inactive
27 | CCCCOc1ccc(C(=O)CCN2CCCCC2)cc1 | inactive
28 | CN(C/C=C/c1ccccc1)Cc1cccc2ccccc12 | inactive
29 | NC(=O)c1cc[n+](CC2=C(C(=O)[O-])N3C(=O)[C@@H](NC(=O)Cc4cccs4)[C@H]3SC2)cc1 | inactive
30 | CN(C)CCOc1ccccc1Cc1ccccc1 | inactive
31 | COc1cc(N)c(Cl)cc1C(=O)NC1CCN(CCCOc2ccc(F)cc2)CC1OC (stereo not given) | inactive
32 | Nc1ccc(C(=O)Nc2ccccc2N)cc1 | inactive
33 | CN1CCN(CCCN2c3ccccc3Sc3ccc(S(=O)(=O)N(C)C)cc32)CC1 | inactive
34 | Cc1ccnc(NS(=O)(=O)c2ccc(N)cc2)n1 | inactive
35 | Cc1ccccc1C(=O)Nc1ccc(C(=O)N2CCCC(N(C)C)c3ccccc32)cc1 (stereo not given) | inactive
36 | COc1cc2c(cc1OC)[C@@H]1CC(=O)[C@@H](CC(C)C)CN1CC2 | inactive
37 | Clc1ccc2c(c1)CCc1cccnc1C2=C1CCNCC1 | inactive
38 | CC(=O)[C@H]1CC[C@H]2[C@@H]3C[C@H](C)C4=CC(=O)CC[C@]4(C)[C@H]3[C@@H](O)C[C@]12C | inactive
39 | CN1CCC(=C2c3ccccc3Sc3ccccc32)CC1 | inactive
40 | COc1cc(OC)cc(OC)c1 | inactive

Source: PubChem BioAssay (NCATS)
